# Measured values: PubChem BioAssay (NCI)
# The panel holds about 83,000 compounds, 20% with a hit somewhere; the sample as a whole holds those more often.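 96-well plates, one dose, 48 hours. Percent growth reported; active if below 10.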 Unmarked numbers belong to inactive results. Active and inactive are the calls of the source.
# Columns and labels:
# Assay in all cases: NCI-60 one-dose screen, 48 h (100 = growth as untreated, 0 = no growth, -100 = all killed)
# Conditions in all cases: 10 µM unless noted
# T-47D breast = tested on: T-47D breast
# BT-549 breast = tested on: BT-549 breast
# MDA-MB-435 melanoma = tested on: MDA-MB-435 melanoma
# SW-620 colon = tested on: SW-620 colon
# MCF7 breast = tested on: MCF7 breast
# HCT-116 colon = tested on: HCT-116 colon
# HCC-2998 colon = tested on: HCC-2998 colon
# KM12 colon = tested on: KM12 colon
SMILES,growth (T-47D breast),growth (BT-549 breast),growth (MDA-MB-435 melanoma),growth (SW-620 colon),growth (MCF7 breast),growth (HCT-116 colon),growth (HCC-2998 colon),growth (KM12 colon)
Cn1c(COC(=O)NCCN2CCOCC2)nc2c(N3CCOCC3)nc(-c3ccccc3)nc21,-28.9% (active),-66.4% (active),-87.4% (active),-76.9% (active),-59% (active),-80.9% (active),-53.8% (active),-5.33% (active)
C#CC(=O)Nc1cccc(Nc2nc3c(c(NCc4ccccc4)n2)CCCC3)c1,-38.7% (active),-70% (active),-70.6% (active),-46.7% (active),-39.7% (active),-78.8% (active),-89.3% (active),-53.4% (active)
CCCC/C(=N\N=C(N)N)c1ccc(F)cc1,38.9%,21.6%,-19.8% (active),23.8%,13.1%,21.1%,37%,15.7%
Clc1nc(Cl)c2ncn(CC3(Cn4cnc5c(Cl)nc(Cl)nc54)COC3)c2n1,-61.7% (active),-93.2% (active),-85.7% (active),-88.7% (active),-52.4% (active),-100% (active),-85.3% (active),-73.4% (active)
O=C(Nc1cccc(C2=NCCN2)c1)c1ccc(OCCCOc2ccc(C(=O)Nc3cccc(C4=NCCN4)c3)cc2)cc1,18%,35.2%,-72% (active),14.8%,0.803% (active),6.6% (active),-13.3% (active),14.2%
c1cnc2nc3c(cc2c1)oc1ccccc13,100%,98.8%,103%,99.4%,86.6%,101%,100%,98.2%
O=C1Nc2c(ccc(Cl)c2Cl)/C1=C/c1ccc(F)cc1,71.2%,99.8%,99.1%,96.4%,37.7%,84.4%,58.1%,85.2%
CN1CCN(c2ccc3nc(-c4cc(C(C)(C)C)c(O)c(C(C)(C)C)c4)[nH]c3c2)CC1,63.2%,98.2%,0.049% (active),14.7%,35.6%,23.3%,25.2%,16.9%
CCCCCCCCCCCCCCCC(=O)OC[C@@]1(O)C[C@@]23CC[C@@H]4C(C)(C)[C@H](O)CC[C@@]4(C)[C@@H]2CC[C@H]1C3,98.1%,91.5%,108%,110%,97%,-67% (active),107%,108%
O=C(CCN1CCCC1)Nc1ccc2c(NCc3ccc(F)cc3)c3ccccc3nc2c1,-5.76% (active),18.5%,-53.4% (active),-31.3% (active),-12.2% (active),-29.9% (active),-32.5% (active),-6.48% (active)
c1ccc2c(-c3c4ccsc4cc4[nH]c5ccccc5c34)c[nH]c2c1,26.3%,33.9%,1.93% (active),25.4%,15%,17.5%,65.6%,14.9%
COc1ccccc1N1CCN(C(=O)c2ccc3nc(NC(=O)c4ccc(NCCc5ccccc5)c([N+](=O)[O-])c4)sc3c2)CC1,73.2%,80.3%,89.4%,75.1%,70.8%,57.7%,110%,79%
O=C(Nc1sc2c(c1C(=O)O)CCCC2)c1cccc(C(F)(F)F)c1,73.4%,93.1%,86.2%,90.6%,63.5%,80.2%,101%,89.9%
COc1ccc(-c2nc(N=Nc3c(O)[nH]c4ccccc34)nc(N3CCOCC3)c2C#N)cc1,65.4%,62.8%,79.1%,66.8%,60.6%,29.7%,95%,73.4%
NNC(=O)/C(=C\c1ccc([N+](=O)[O-])cc1)CC(=O)c1ccc(Cl)c(Cl)c1,77.1%,110%,96.9%,86%,73.8%,88.9%,93.5%,95.2%
O=C1c2ccccc2C(=O)c2c(NCCN=Cc3ccccc3O)cccc21,63.6%,73.4%,71.5%,35.4%,32.4%,15.4%,30.9%,48.7%

SMILES,growth (T-47D breast),growth (BT-549 breast),growth (MDA-MB-435 melanoma),growth (SW-620 colon),growth (MCF7 breast),growth (HCT-116 colon),growth (HCC-2998 colon),growth (KM12 colon)
Cc1cc(Nc2cccc(C(F)(F)F)c2)n2c(nc3ccccc32)c1C#N,8.68% (active),19.4%,45.5%,23.8%,36.3%,39.6%,46.3%,20.9%
COc1cc(NCCCN(CC(C)C)C2CCCC2)c2ncccc2c1,29.9%,75.6%,89.2%,41.4%,0.473% (active),37.8%,92.4%,93%
CN1CCN(c2ccc(NC3=C(Cl)C(=O)c4ncccc4C3=O)cc2C#N)CC1,-33.3% (active),96.3%,-92.9% (active),-75.3% (active),-59.9% (active),-56.7% (active),96.7%,105%
O=C(CCN1CCCC1)Nc1ccc2c(Nc3ccccc3)c3ccccc3nc2c1,18.6%,41%,-93.5% (active),-27.9% (active),-13.5% (active),-45.4% (active),-74.1% (active),16.1%
COc1ccc(C(=O)c2cc(C)c(OC)c(C)c2)c(OC)c1O,40.2%,8.49% (active),-40.3% (active),22%,16.1%,1.83% (active),16.8%,7.53% (active)
CC(O)/C=C/C=C/C(O)CC/C=C/C(=O)NCC(C)(C)O (stereo not drawn),86.2%,109%,110%,118%,78.2%,93.5%,90.6%,102%
C=C(C)[C@@H]1CC[C@]2(C(=O)NCC(=O)OC)CC[C@]3(C)[C@H](CC[C@@H]4[C@@]5(C)Cc6c([nH]c7ccccc67)C(C)(C)[C@@H]5CC[C@]43C)[C@@H]12,47.7%,81.3%,90%,83%,63.5%,42%,103%,79.2%
CS(=O)(=O)c1ccc(-c2cc3c(oc2=O)-c2ccccc2OC3O)cc1 (stereo not drawn),90.4%,107%,111%,97.8%,84.8%,95.9%,97.5%,95.1%
CCC(=O)c1ccc(O)c(OC)c1,109%,114%,114%,101%,108%,91.2%,101%,113%
CC(C)(C)CC(C)(C)Nc1c(-c2ccc(C(F)(F)F)cc2)nc2cnccn12,74.4%,76%,98.8%,102%,66.5%,-5.73% (active),92.1%,83.8%
Cn1c(=O)c2[nH]c(CCCc3nc4c([nH]3)c(=O)n(C)c(=O)n4C)nc2n(C)c1=O,96.4%,121%,111%,112%,92.8%,108%,112%,118%
O=C(N/N=C/c1ccc(F)cc1)c1ccccc1Nc1cccc(C(F)(F)F)c1,88.2%,105%,100%,96%,106%,111%,107%,91.4%
COc1ccccc1/C=C1\COc2ccc(-c3ccccc3)cc2C1=O,14%,12%,-45% (active),16.8%,-9.07% (active),5.64% (active),51.6%,-32% (active)
CCCCN(CCCC)CCc1c(C)cc(C)c(CCN(CCCC)CCCC)c1O,5.78% (active),43.3%,17.1%,24.1%,12.8%,6.6% (active),19.6%,41.4%
O=C(NCCN1CCOCC1)OCc1nc2nc(Cl)nc(N3CCOCC3)c2[nH]1,63.2%,13.1%,-28.9% (active),23.9%,20.2%,8.45% (active),77.8%,3.29% (active)
